The panel holds about 83,000 compounds, 20% with a hit somewhere; the sample as a whole holds those more often.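 Percent growth is the endpoint: 0 to 100 indicates growth inhibition (40 means 60% inhibition), 0 means no net growth, and negative values indicate cell death.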 Unmarked numbers belong to inactive results. Calls of active or inactive are those of the source.

In the experiment the test system is NCI/ADR-RES ovarian. The experiment in a line: NCI-60 one-dose screen, 48 h (100 = growth as untreated, 0 = no growth, -100 = all killed). Particulars: 10 µM unless noted. The procedure:
Growth inhibition of the NCI/ADR-RES human […] tumor cell line is measured as a screen for anti-cancer activity. Cells are grown in 96 well plates and exposed to the test compound for 48 hours. Compounds are tested at a single concentration, which is 10^-5 M for most compounds. The reported endpoint is percent growth (GI% or GIPRCNT), where numbers from 0 - 100% represent growth inhibition, and numbers from -100% - 0 represent cell death. For example, a value of 40 represents 60% growth inhibition. A value of 0 means no net growth occurred over the course of the experiment. A value of -40 indicates 40% of cells at the beginning of the experiment died by the end of the experiment. A value of -100 means all cells are dead at the end of the experiment.
NCI-60 Human Tumor Cell Lines Screen was performed using the standard one-dose NCI protocol, which is described in more detail at https://dtp.cancer.gov/discovery_development/nci-60/default.htm.
Compounds with GIPRCNT values below 10 were considered active. Activity score was based on GIPRCNT using the following formula: […]
Score is 0 for GIPRCNT values of 100 or above, 50 for GIPRCNT values of 0, and 100 for GIPRCNT values of -100.
As for `Cn1c2ccccc2c2ssc(=S)c21`, the growth was 86.8%.

Regarding `CC(C)[C@@H]1NC(=O)[C@]2(C)CSC(=N2)c2ccnc(c2)CNC(=O)C[C@@H](/C=C/CCS)OC1=O`, the growth was 29.8%. With `CO[C@H]1/C=C/C=C/C=C/C[C@H](OC(=O)[C@@H](C)NC(=O)C2CCCCC2)[C@H](C)[C@@H](O)/C(C)=C\CCC2=CC(=O)C=C(NC(=O)C1)C2=O` the figure was 32%; with `O=c1c(-c2ccc3c(c2)OCO3)coc2c(CO)c(O)ccc12`, 52%; with `COc1cc2c(cc1OC)-c1c(oc3c4c(ccc3c1=O)OC(C)(C)C=C4)CO2`, 65.8%. As to `C/C(=N/O)c1ccc(NC(=O)Cn2nc(-c3ccc(Cl)cc3)nc2N)cc1`, the growth was 99.6%.

Turning to `COc1ccc2c(c1)C(=O)/C(=C/c1ccc(OCC(=O)c3ccc(Cl)cc3)cc1)O2`, the growth is 98.8%. With `O=C(Nc1cccc(-n2ccc3c(NC(=O)c4ccccc4)nccc32)c1)c1cccc(C(F)(F)F)c1` the figure was -1.18% (active); with `c1ccc(OCC[P+](c2ccccc2)(c2ccccc2)c2ccccc2)cc1`, 108%.

In the case of `Cc1ccc(Cn2cc(COc3ccc4c5ccnc(C)c5n(CCCc5ccccc5)c4c3)nn2)cc1`, the growth is 76.4%. With `NC(N)=N/N=C/c1ccc([N+](=O)[O-])cc1` the figure was 78.5%. With `O=C(Nc1ccc(-n2ccc3c(NC(=O)c4ccccc4)nccc32)cc1)c1ccc(Cl)c(C(F)(F)F)c1` the figure was 22.9%. With `COc1ccc(SC2c3ccc(O)cc3Oc3nc(N)c(C#N)c(N)c32)cc1` (stereo not given) the figure was 98.8%; with `O=c1c2ccccc2sc2c(NCCCNCCO)nc3ccccc3c12`, 31.5%. As to `COc1ccc(/C(=C/c2cc(OC)c(OC)c(OC)c2)[N+](=O)[O-])cc1`, the growth is 33.8%. With `CN(C)c1ccc2cc(-c3nc4ccccc4s3)c(N)nc2c1` the figure was 34.3%; with `CC(C)NCC(O)COc1ccc(CC(N)=O)cc1` (stereo not given), 104%. With `CC(/C=C/C=C(\C)[C@H](O)[C@H](C)C(=O)O[C@H]1C[C@H](C)C=C2C=C[C@@]3(C)O[C@@H](O)CC(=O)[C@]3(C)[C@H]21)=C\C=C\C(=O)O` the figure was 53.8%. The figure for `O=[N+]([O-])c1ccccc1NC1c2ccccc2Oc2ccccc21` is 31.4%; for `O=C1c2ccccc2C(=O)c2c(NCCN=Cc3c(O)ccc4ccccc34)cccc21` it is 85.5%; for `COc1ccc(-c2[nH]c3ccccc3c2/C=C(\C#N)S(=O)(=O)c2ccccc2)cc1` it is 0.134% (active). Turning to `CN(C)c1ccc(/C=c2\s/c(=C\C(=O)C(C)(C)C)[nH]c2=O)cc1`, the growth was 103%. With `COc1cc([C@@H]2c3cc4c(cc3C(OC3O[C@@H]5COC(C)O[C@H]5[C@H](O)[C@H]3O)C3COC(=O)[C@@H]32)OCO4)cc(OC)c1O` (stereo not given in full) the figure was 90.4%. The figure for `COc1ccc(-c2cc(-c3nnc(SC/C(=N\O)c4ccccc4)n3-c3ccccc3)c3ccccc3n2)cc1` is 104%.

On to `O=C(O)c1ccccc1C(=O)c1ccc(I)cc1`, for which the growth is 97.5%. For the molecule `CN1CCN(Cn2nc(-c3cc(F)c(Cl)cc3Cl)n(/N=C/c3ccc(N(C)C)cc3)c2=S)CC1`, the growth is 65.9%. With `Oc1ccccc1/C=N/c1ccccn1`, the growth was -97.1% (active). The figure for `CC(=O)N1N=C2N(Cc3ccccc3)C(=O)c3c(sc4c3CCCC4)N2C1c1cn(-c2ccccc2)nc1-c1ccc(Cl)cc1` (stereo not given) is 100%; for `Cc1ccc2c(C3C(C#N)=C(N)Oc4cc5ccccc5cc43)cc(=O)oc2c1` (stereo not given) it is 11.8%. With `COc1cc(Cn2cc3c(c2)-c2onc(CO)c2CC3)cc(OC)c1OC` the figure was 93.8%. The figure for `O=[N+]([O-])c1cccc(C2c3ccccc3Oc3ccccc32)c1` is 93.7%; for `O[C@@H]1CCO[C@H](c2ccc3ccccc3c2)C1` it is 106%; for `CN1C(=O)C2(SCC(C(=O)NCC(=O)OC(C)(C)C)N2C(=O)C2CCCCC2)c2ccccc21` (stereo not given) it is 97.7%. Take `COc1cc2ncn3c(=O)c4c5c(sc4nc3c2cc1OC)CCCCC5`: the growth is 92.4%. Take `CC(C)(C)OC(=O)NCc1cccc(N=C=S)c1`: the growth is 71.3%.

As for `CNC(=O)NN`, the growth was 105%. With `COc1ccc(CCNC=O)cc1OC` the figure was 97.4%; with `COc1ccc(C(=O)NC(=O)Nc2ccc3c(c2)NC(=O)/C3=C\c2[nH]c(C)c(CCC(=O)O)c2C)c(F)c1`, 88.7%; with `CCN1CCN(Cc2ccc(NC(=O)Nc3cccc(-n4ccc5c(NC(=O)c6ccccc6)nccc54)c3)cc2C(F)(F)F)CC1`, 92.1%. Take `COc1cc(/C=C\c2cc(/C=C\c3ccc(O)c(OC)c3)n(C(=O)CNc3ccccc3OC)n2)ccc1O`: the growth was 54.4%.

The values are drawn from PubChem BioAssay (NCI).
